{"source": "the supplement of paper PMC10849652", "note": "Of roughly 8,800 targets only a part is listed; those with a hit were picked by preference. About 0.5% of all pairs of compound and target were hits. Values without a mark were called inactive."}
{"compound": "CC1=CC=C(C=C1)SC2=C3C=C(SC3=CN=C2)C(=O)N", "test": "log2 fold change, soluble protein after heating vs DMSO (PISA); higher = thermal stabilisation; K562 lysate, 10 uM; active = over 0.2 and 3.5 SD of the protein, either way, in both replicates (recomputed)", "procedure,_shortened": "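K562 pellets were dounce-homogenised in PBS pH 7.4 with 1 mM MgCl2, and the crude extract at 1 mg/mL protein was treated with 10 μM compound for 30 min. Aliquots were heated for 3 min across 48°C-58°C, pooled, and brought to 0.5% NP-40 at 4°C; soluble protein was the supernatant after 21,000xg for 90 min. Soluble protein was quantified by TMTpro 16plex LC-MS/MS with channel sums equalised, and reported as log2 fold change in thermal stability against DMSO controls, with values from duplicates.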"}
{"target": "SEC62 (UniProt Q99442)", "log2 fold change": -0.015}
{"target": "RPL28 (UniProt P46779)", "log2 fold change": 0.026}
{"target": "SBF1 isoform 4 (UniProt O95248)", "log2 fold change": 0.079}
{"target": "SEC16A isoform 5 (UniProt O15027)", "sequence (O15027 whole entry, looked up)": "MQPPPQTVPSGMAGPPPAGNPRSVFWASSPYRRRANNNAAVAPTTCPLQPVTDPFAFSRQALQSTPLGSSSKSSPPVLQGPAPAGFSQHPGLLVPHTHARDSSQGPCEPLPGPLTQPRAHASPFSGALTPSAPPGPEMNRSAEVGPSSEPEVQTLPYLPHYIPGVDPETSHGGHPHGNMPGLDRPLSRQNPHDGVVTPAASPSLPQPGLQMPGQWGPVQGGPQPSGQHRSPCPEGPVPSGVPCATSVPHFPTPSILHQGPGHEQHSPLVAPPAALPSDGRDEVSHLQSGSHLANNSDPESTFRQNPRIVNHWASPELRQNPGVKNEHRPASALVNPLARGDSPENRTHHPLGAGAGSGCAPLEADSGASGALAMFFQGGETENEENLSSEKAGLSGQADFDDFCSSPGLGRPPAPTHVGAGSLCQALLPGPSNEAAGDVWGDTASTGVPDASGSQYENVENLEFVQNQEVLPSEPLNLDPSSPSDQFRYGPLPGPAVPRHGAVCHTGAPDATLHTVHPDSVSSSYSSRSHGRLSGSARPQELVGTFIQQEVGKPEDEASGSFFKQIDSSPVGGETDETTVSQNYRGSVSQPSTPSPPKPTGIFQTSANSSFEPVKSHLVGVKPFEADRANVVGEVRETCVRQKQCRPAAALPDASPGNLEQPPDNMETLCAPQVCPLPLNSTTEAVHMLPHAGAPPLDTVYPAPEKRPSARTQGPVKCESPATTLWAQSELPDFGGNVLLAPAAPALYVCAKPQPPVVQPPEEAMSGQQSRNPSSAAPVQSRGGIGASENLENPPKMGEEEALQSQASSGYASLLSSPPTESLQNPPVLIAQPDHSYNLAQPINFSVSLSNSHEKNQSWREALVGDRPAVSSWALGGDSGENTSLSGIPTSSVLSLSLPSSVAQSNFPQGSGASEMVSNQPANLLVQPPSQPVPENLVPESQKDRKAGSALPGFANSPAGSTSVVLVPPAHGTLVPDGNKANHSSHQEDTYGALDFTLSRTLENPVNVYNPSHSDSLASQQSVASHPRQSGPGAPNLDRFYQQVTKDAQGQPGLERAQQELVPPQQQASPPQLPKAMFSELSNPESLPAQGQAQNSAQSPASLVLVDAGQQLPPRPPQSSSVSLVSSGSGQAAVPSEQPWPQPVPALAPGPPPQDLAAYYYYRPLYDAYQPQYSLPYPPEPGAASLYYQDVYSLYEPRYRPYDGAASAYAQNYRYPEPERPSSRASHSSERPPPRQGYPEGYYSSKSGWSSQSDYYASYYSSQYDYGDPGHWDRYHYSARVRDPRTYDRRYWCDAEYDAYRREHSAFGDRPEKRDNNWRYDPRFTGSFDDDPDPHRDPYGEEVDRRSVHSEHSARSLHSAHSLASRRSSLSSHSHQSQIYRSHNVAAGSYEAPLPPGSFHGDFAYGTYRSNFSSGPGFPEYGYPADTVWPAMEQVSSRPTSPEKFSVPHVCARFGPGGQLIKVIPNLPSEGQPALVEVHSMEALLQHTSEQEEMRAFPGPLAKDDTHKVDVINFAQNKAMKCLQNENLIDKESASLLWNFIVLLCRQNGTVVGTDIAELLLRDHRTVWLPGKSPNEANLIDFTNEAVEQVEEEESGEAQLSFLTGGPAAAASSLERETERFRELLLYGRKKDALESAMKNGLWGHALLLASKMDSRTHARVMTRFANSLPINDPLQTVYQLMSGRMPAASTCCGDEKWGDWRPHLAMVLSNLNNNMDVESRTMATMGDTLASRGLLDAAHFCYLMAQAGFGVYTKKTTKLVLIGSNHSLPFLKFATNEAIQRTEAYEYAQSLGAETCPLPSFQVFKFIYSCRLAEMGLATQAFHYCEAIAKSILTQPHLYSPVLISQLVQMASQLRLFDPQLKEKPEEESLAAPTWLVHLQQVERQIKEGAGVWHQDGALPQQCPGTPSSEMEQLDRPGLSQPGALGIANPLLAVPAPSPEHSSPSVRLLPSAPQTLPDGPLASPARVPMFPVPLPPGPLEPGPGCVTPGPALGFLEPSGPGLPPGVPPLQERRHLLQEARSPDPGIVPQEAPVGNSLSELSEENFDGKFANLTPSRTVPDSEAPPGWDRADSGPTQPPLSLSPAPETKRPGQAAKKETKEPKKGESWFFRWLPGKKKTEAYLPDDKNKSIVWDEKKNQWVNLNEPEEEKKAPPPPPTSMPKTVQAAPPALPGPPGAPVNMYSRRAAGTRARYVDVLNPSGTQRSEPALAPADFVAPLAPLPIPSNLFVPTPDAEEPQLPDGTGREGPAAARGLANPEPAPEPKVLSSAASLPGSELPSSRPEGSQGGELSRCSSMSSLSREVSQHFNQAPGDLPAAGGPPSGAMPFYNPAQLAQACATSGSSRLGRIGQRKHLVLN", "log2 fold change": -0.031}
{"target": "SEH1L isoform 1 (UniProt Q96EE3)", "log2 fold change": -0.014}
{"target": "RDH14 (UniProt Q9HBH5)", "log2 fold change": -0.012}
{"target": "RFC3 (UniProt P40938)", "log2 fold change": -0.008}
{"target": "RAB1B (UniProt Q9H0U4)", "log2 fold change": -0.006}
{"target": "RRAGA (UniProt Q7L523)", "sequence (Q7L523 whole entry, looked up)": "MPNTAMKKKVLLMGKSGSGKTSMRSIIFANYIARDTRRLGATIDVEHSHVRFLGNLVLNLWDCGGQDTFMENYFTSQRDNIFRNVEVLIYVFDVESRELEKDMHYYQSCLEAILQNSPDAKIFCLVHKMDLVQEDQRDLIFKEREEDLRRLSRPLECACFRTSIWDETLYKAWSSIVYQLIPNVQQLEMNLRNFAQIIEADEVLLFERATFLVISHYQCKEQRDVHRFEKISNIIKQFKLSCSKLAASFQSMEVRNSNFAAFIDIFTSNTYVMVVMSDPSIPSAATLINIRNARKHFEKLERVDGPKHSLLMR", "log2 fold change": -0.113}
{"target": "RAB3IL1 (UniProt E9PK89)", "log2 fold change": -0.031}
{"target": "RBM42 (UniProt Q9BTD8)", "log2 fold change": 0.069}
{"target": "RBSN (UniProt Q9H1K0)", "log2 fold change": 0.035}
{"target": "RAC2 (UniProt P15153)", "log2 fold change": -0.014}
{"target": "RSU1 (UniProt Q15404)", "sequence (Q15404 whole entry, looked up)": "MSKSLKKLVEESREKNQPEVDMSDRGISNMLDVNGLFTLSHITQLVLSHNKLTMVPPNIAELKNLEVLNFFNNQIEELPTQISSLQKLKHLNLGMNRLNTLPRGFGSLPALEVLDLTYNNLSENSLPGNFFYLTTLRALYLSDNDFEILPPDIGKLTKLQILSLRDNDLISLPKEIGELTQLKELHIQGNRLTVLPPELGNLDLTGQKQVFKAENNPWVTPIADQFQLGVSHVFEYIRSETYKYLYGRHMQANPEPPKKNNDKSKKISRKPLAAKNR", "log2 fold change": -0.012}
{"target": "RPL37A (UniProt P61513)", "log2 fold change": 0.051}
{"target": "QRSL1 (UniProt Q9H0R6)", "log2 fold change": 0.076}
{"target": "RBBP8 isoform 2 (UniProt Q99708)", "log2 fold change": -0.143}
{"target": "RASA2 (UniProt Q15283)", "log2 fold change": -0.013}
{"target": "RIOK3 (UniProt O14730)", "log2 fold change": -0.093}
{"target": "RMC1 (UniProt Q96DM3)", "log2 fold change": 0.027}
{"target": "RPS6KB1 (UniProt P23443)", "log2 fold change": -0.001}
{"target": "RCAN1 (UniProt P53805)", "log2 fold change": 0.02}
{"target": "RNF40 (UniProt O75150)", "log2 fold change": 0.004}
{"target": "RNPS1 (UniProt Q15287)", "sequence (Q15287 whole entry, looked up)": "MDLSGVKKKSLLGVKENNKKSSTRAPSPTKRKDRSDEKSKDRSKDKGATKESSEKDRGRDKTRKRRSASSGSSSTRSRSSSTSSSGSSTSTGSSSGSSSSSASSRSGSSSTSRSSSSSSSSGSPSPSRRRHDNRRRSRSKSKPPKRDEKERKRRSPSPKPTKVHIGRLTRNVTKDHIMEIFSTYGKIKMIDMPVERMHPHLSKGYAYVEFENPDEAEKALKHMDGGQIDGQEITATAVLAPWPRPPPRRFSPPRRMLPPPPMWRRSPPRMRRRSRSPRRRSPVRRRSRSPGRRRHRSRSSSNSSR", "log2 fold change": -0.032}
{"target": "RAI14 isoform 2 (UniProt Q9P0K7)", "log2 fold change": 0.001}
{"target": "SDHA (UniProt P31040)", "sequence (P31040 whole entry, looked up)": "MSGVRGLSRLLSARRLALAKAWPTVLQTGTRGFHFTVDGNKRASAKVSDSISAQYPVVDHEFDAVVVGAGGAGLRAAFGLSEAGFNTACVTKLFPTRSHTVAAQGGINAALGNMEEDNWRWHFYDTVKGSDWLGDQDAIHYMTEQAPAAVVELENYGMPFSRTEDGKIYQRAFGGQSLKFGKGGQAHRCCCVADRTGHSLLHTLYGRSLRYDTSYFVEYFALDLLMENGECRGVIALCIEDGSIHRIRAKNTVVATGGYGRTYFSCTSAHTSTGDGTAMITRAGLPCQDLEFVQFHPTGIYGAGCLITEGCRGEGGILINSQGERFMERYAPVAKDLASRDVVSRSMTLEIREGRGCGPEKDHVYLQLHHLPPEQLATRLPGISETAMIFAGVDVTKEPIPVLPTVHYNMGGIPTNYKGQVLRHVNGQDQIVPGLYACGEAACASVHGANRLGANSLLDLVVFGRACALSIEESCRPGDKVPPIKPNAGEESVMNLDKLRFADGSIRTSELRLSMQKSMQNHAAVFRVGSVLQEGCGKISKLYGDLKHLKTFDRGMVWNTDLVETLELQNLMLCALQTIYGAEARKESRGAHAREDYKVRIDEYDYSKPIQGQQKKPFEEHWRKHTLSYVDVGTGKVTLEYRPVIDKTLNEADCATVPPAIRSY", "log2 fold change": 0.002}
{"target": "SCCPDH (UniProt Q8NBX0)", "log2 fold change": 0.187}
{"target": "RPS6KA1 (UniProt Q15418)", "sequence (Q15418 whole entry, looked up)": "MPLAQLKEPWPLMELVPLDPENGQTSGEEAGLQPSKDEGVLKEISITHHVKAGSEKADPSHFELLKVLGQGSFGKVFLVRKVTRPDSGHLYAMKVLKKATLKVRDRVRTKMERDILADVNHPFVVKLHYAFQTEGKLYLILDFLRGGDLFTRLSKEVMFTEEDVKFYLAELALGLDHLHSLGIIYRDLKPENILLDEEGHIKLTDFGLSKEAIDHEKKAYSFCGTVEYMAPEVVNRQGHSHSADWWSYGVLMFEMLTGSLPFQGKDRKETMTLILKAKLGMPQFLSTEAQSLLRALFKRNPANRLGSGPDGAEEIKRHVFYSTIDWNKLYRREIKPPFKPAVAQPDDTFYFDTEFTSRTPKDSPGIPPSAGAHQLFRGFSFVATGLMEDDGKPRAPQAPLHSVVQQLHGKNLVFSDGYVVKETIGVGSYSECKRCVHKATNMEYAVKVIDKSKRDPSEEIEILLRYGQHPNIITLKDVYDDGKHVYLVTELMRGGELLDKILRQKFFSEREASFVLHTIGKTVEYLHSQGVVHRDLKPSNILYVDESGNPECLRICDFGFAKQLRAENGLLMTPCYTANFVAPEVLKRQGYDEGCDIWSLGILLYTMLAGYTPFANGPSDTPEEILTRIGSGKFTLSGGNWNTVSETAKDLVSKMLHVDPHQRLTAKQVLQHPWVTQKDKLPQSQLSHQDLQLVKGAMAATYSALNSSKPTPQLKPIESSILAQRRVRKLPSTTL", "log2 fold change": -0.023}
{"target": "RBM22 (UniProt Q9NW64)", "sequence (Q9NW64 whole entry, looked up)": "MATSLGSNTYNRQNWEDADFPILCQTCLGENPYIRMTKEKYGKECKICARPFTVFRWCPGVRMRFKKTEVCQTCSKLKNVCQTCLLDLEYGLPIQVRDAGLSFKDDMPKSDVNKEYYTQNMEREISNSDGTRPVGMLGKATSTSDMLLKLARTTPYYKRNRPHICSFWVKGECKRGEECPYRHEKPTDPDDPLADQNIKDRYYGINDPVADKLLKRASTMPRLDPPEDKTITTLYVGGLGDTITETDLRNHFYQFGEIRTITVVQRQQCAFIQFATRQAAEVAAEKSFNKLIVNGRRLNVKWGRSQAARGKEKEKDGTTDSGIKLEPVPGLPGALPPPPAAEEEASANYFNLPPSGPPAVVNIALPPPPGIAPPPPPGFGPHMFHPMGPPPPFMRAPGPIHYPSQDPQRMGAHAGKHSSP", "log2 fold change": -0.006}
{"target": "RPS26P11 (UniProt Q5JNZ5)", "log2 fold change": 0.016}
{"target": "RTN4IP1 (UniProt Q8WWV3)", "log2 fold change": -0.033}
{"target": "ROCK1 (UniProt Q13464)", "log2 fold change": 0.002}
{"target": "RPL8 (UniProt P62917)", "log2 fold change": 0.011}
{"target": "RPL36AL (UniProt Q969Q0)", "log2 fold change": 0.052}
